# Reference: PubChem BioAssay (NCATS)
# Inconclusive results are not listed. Where a call stands in place of a potency, no number is given. Some structures have more than one record in an assay (separate samples or runs), and their calls can disagree. Calls of active or inactive are those of the source. Unless noted, calls come from the whole dose curve; as a rule, active = well fitted curve in the direction sought with a large enough effect; inconclusive = small, poorly fitted or top-dose-only effect, or another doubt; inactive = no such curve, though single readings can be large; an effect the other way counts as inactive or inconclusive.
# What was measured:
# [1] = qHTS for Inhibitors of Plasmodium falciparum (GB4) proliferation (AID 504315); note: nearly all actives have a fitted effect of over 50% in size; note: potency is the fitted concentration of half-maximal effect
# Summary of the method: (§1)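 Erythrocytes infected with P. falciparum line (0.3% parasitemia, 2.5% hematocrit final) incubated with compounds 72 h at 37 °C, 5% CO2; SYBR Green lysis buffer added, fluorescence read next day. Normalized to 0.29 uM artemisinin and DMSO.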
# [2] = qHTS for Inhibitors of Plasmodium falciparum (HB3) proliferation (AID 504318); note: nearly all actives have a fitted effect of over 60% in size; note: potency is the fitted concentration of half-maximal effect
# Summary of the method: as §1
# [3] = qHTS for Inhibitors of Plasmodium falciparum (CP250) proliferation (AID 504320)
# Summary of the method: as §1
# [4] = molecular target: Atrial natriuretic peptide receptor 1 (Homo sapiens) (UniProt P16066); assay: Natriuretic polypeptide receptor (hNpr1) antagonism - Pilot CMLD screen (AID 1347052; calls by dose curve;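 note: cGMP level read as GloSensor luciferase luminescence after agonist stimulation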)
# Sequence of Atrial natriuretic peptide receptor 1 (Homo sapiens) (P16066 whole entry, looked up): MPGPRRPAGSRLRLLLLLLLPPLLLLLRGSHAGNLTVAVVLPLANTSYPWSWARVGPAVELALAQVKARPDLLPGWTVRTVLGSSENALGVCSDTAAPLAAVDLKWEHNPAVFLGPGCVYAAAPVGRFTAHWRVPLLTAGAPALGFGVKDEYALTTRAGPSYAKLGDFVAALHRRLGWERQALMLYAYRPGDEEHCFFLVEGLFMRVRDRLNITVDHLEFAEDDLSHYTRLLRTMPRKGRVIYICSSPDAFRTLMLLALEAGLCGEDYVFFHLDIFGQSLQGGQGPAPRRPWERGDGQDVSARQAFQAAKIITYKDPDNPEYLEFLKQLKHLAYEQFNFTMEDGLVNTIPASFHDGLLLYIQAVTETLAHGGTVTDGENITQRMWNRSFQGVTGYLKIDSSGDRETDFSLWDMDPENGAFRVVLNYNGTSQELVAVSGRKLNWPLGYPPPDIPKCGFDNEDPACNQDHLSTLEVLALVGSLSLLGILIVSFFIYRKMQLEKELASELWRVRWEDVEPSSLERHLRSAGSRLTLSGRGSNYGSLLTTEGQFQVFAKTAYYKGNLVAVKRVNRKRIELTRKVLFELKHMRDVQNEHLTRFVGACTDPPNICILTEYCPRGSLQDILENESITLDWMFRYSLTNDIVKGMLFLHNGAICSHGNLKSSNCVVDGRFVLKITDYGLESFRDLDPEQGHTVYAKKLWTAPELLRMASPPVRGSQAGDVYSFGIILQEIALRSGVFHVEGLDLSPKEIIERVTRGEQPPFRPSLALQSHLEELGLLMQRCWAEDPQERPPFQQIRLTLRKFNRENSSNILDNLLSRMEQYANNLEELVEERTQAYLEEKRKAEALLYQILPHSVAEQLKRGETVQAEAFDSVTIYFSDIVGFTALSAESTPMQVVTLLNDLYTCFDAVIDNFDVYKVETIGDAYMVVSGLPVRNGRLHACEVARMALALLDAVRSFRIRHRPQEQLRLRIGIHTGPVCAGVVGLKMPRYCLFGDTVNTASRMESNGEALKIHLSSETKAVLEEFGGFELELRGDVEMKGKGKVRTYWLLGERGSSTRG
SMILES,Potency [1],Potency [2],Potency [3],Potency [4],outcome [4]
COc1cccc([C@H]2Oc3ccc(OC)cc3C(=NO[C@H](C)CN3CCCc4nc(C)c(C)cc43)[C@H]2O)c1,inactive,inactive,inactive,inactive,
O=C(NC(CC1=CCCCC1)c1ccc2ccccc2c1)C(F)(F)F (stereo not drawn),inactive,inactive,inactive,inactive,
C[C@H]1C=CCC(=O)N[C@@H](c2ccc3ccccc3c2)[C@@H](C)C=CCC(=O)N[C@@H]1c1ccc2ccccc2c1,inactive,inactive,inactive,inactive,
N#Cc1ccc2c(c1)C[C@]1(c3ccsc3)OC3=C(C(=O)OC4(CCCCC4)C3)[C@H]2O1,inactive,inactive,inactive,inactive,
COc1ccc2c3c(c(=O)oc2c1)[C@H]1O[C@](c2ccsc2)(Cc2cc(C#N)ccc21)O3,inactive,,inactive,inactive,
O=C1C2=C(C(=O)c3ccccc31)[C@H]1O[C@](c3ccsc3)(Cc3c1ccc1ccccc31)O2,inactive,inactive,inactive,inactive,
N#Cc1ccc2c(c1)C[C@]1(CCCCN3C(=O)c4ccccc4C3=O)Oc3cc(-c4ccccc4)oc(=O)c3[C@H]2O1,inactive,inactive,inactive,inactive,
CCCCC[C@]12Cc3cc(OC)c(OC)cc3[C@H](O1)c1c(cc(C)n(-c3ccccc3)c1=O)O2,inactive,2.94 µM (active) and inactive,inactive,inactive,
COc1cccc([C@@H]2NC(=O)CC=C[C@H](C)[C@H](c3cccc(OC)c3)NC(=O)CC=C[C@H]2C)c1,inactive,,inactive,inactive,
COc1cccc([C@@H]2Oc3ccc(Br)cc3C(=O)[C@@H]2O)c1,inactive,inactive,inactive,inactive,
CC12C=C(C=Cc3ccc(F)cc3)C(C)(C1)C(c1ccc(F)cc1)CC2=O (stereo not drawn),inactive,,inactive,inactive,
COc1ccc(O[C@H]2C=C[C@@H](c3ccccc3)O[C@H]2COC(=O)CCC(C)=NO[C@@H]2O[C@H](COC(C)=O)[C@@H](OC(C)=O)[C@H](OC(C)=O)[C@@H]2OC(C)=O)cc1,inactive,inactive,inactive,inactive,
COc1cc(CCN2C(=O)NC(c3cccc(C(F)(F)F)c3)C(C(C)=O)=C2C)cc(OC)c1OC (stereo not drawn),inactive,,inactive,inactive,
C#CCOCC#CC[C@@]1(C(=O)OC)C=C[C@@H](C)[C@H](c2ccccc2Br)N1C(=O)C(F)(F)F,inactive,,inactive,inactive,
COc1cccc([C@@H]2Oc3ccc(OC)cc3C(=O)[C@@H]2OC(=O)Nc2cc(OC)c(OC)c(OC)c2)c1,inactive,inactive,inactive,inactive,
COc1ccc([C@]23Cc4ccccc4[C@H](O2)c2c(cc(-c4ccccc4)oc2=O)O3)cc1,inactive,inactive,inactive,inactive,
CC(C)=CCCC(C)=CCON=C1C[C@@H](O)[C@@H](O)[C@@H]2[C@H]3C(=O)N(c4cccc(Oc5ccccc5)c4)C(=O)[C@@H]3CC[C@H]12,inactive,inactive,inactive,inactive,
COC(=O)C(C(=O)OC)[C@@H]1O[C@@]23COC=C[C@]2(C)[C@@H]3c2ccccc21,inactive,inactive,inactive,inactive,
COC(=O)C1=C(C)N(CC2CC2)C(=O)NC1c1ccc(Br)cc1 (stereo not drawn),inactive,inactive,inactive,inactive,
C[C@@H]1C[C@](C)(C(=O)c2ccco2)C=C1c1ccco1,inactive,inactive,inactive,inactive,
O=c1oc2ccccc2c2c1[C@H]1O[C@](c3ccsc3)(Cc3ccccc31)O2,inactive,inactive,inactive,inactive,
CC(C)=CCCC(C)=CCN1C(=O)[C@@]2(CC(C)=C[C@@H](COCc3ccccc3)O2)c2ccccc21,inactive,,inactive,inactive,
COC(=O)CC=C1c2ccccc2OC[C@@H](OC)[C@H]1C,inactive,inactive,inactive,inactive,
CC1=C[C@]2(O[C@H](COc3ccccc3)C1)C(=O)N(C)c1ccccc12,inactive,inactive,inactive,,inactive
COc1cc([C@@H](NC(=O)C(F)(F)F)C2CCCCC=C2c2ccccc2)cc(OC)c1OC (stereo partly drawn),inactive,,inactive,inactive,
COc1cc(OC)c([C@@H]2O[C@H](CO)[C@@H](O)[C@H](O)[C@@H]2O)c(OC)c1,inactive,inactive,inactive,inactive,
CC(=O)O[C@@H]1C(CO[Si](C)(C)C(C)(C)C)=C(Br)C(=O)[C@@H]2O[C@]12C,inactive,inactive,inactive,inactive,

SMILES,Potency [1],Potency [2],Potency [3],Potency [4],outcome [4]
COc1ccc([C@]23Cc4ccccc4[C@H](O2)C2=C(O3)C(=O)c3ccccc3C2=O)cc1,1690 nM (active),1.51 µM (active),inactive,inactive,
CC(=O)OC[C@H]1O[C@H](C#CC(C)(C)C)C=C[C@H]1OC(C)=O,inactive,inactive,inactive,inactive,
COc1ccc(N2C(=O)N3[C@H](c4ccccc4)[C@@H](C)C[C@H]4c5ccccc5C[C@]43C2=O)cc1,inactive,inactive,inactive,inactive,
COC(=O)CCC(=O)OC1(C)C(=O)C=C2C=C(C3CC3)OC=C2C1=O (stereo not drawn),inactive,inactive,inactive,inactive,
CC1(OC(=O)c2ccc(Cl)nc2)C(=O)C=C2C=C(c3ccsc3)OC=C2C1=O (stereo not drawn),inactive,inactive,inactive,inactive,
COc1ccc2c(c1)CO[C@H]([C@H](O)CO)[C@H]2C=CC#Cc1ccc(C(C)(C)C)cc1,inactive,inactive,inactive,inactive,
C#CCCCON=C1C[C@@H](O)[C@H](O)[C@H]2[C@@H]3C(=O)N(Cc4ccc5c(c4)OCO5)C(=O)[C@@H]3CC[C@@H]12,inactive,,inactive,inactive,
COc1cccc([C@@H](NC(=O)C(F)(F)F)[C@@H]2CCCC=C2c2ccccc2)c1,inactive,,inactive,inactive,
CCc1cc2c(nc1CC)CCN(CCC(C)=NO[C@@H]1O[C@H](COC(C)=O)[C@@H](OC(C)=O)[C@H](OC(C)=O)[C@@H]1OC(C)=O)C2,inactive,,inactive,inactive,
COC(=O)C1=C(C)N(CC2CC2)C(=O)NC1CCc1ccccc1 (stereo not drawn),inactive,,inactive,inactive,
O=C(NCCOc1ccccc1)O[C@@H]1C(=O)c2cc(Br)ccc2O[C@H]1c1ccc2c(c1)OCO2,inactive,,inactive,inactive,
CC=Cc1cc2ccccc2c2c(C(=O)OC)c(C(=O)OC)c(C(=O)OC(C)(C)C)n12,inactive,,inactive,inactive,
CC12C=C(C=CCCc3ccco3)C(C)(C1)[C@H](CCc1ccco1)CC2=O (stereo partly drawn),inactive,,inactive,inactive,
COC(=O)C1=C(C(=O)OC)[C@@H]2N(Cc3ccccc3)c3ccccc3[C@@]23C[C@@H](C(=O)OC)N(C(=O)NCc2ccccc2)C3=C1,inactive,,inactive,inactive,
CCc1cc2c(nc1CC)CCN(CCC(C)=NOCC[C@@H]1C=C[C@H](OC(C)=O)[C@@H](COC(C)=O)O1)C2,inactive,,inactive,inactive,
CC(CCN1CCCc2nc(C)c(C)cc21)=NOC[C@@H](O)COCc1ccco1,inactive,,inactive,inactive,
C#CCCCON=C1C[C@@H](O)[C@H](O)[C@H]2[C@@H]3C(=O)N(Cc4ccc5c(c4)OCO5)C(=O)[C@@H]3CC[C@H]12,inactive,,inactive,inactive,
C[C@]12C[C@@](C)(C=C1C=Cc1ccc(C(F)(F)F)cc1)C(=O)C[C@H]2c1ccc(C(F)(F)F)cc1,1510 nM (active),,inactive,inactive,
CC12C=C(C=Cc3ccccc3)C(C)(C1)C(c1ccccc1)CC2=O (stereo not drawn),inactive,,inactive,inactive,
C#CCCOC(=O)N1C2=NC3=C(C(=O)N(Cc4ccc5c(c4)OCO5)C3=O)C3N(C)c4ccccc4[C@]23C[C@H]1CO (stereo partly drawn),inactive,,inactive,inactive,
C=C(C)C[C@@]1(c2ccccc2)Oc2ccccc2C2=NCCN=C21,inactive,,inactive,inactive,
O=C1[C@@H]2[C@H]3[C@H](O)[C@H](O)CC(=NOC[C@@H](O)COCc4ccco4)[C@@H]3CC[C@H]2C(=O)N1Cc1ccccc1,inactive,,inactive,inactive,
CC1=CC[C@@H](COc2ccccc2)O[C@@]2(C1)C(=O)N(CC1CC1)c1ccccc12,inactive,,inactive,inactive,
COc1cc2c(c(OC)c1OC)[C@@]1(c3ccccc3)CCCC[C@H]1[C@@H]2NC(=O)C(F)(F)F,inactive,,inactive,inactive,
C[C@@H]1CC[C@H]2C(=O)N(Cc3ccc(Cl)cc3)C[C@@H](O)CN2[C@@H]1c1cccc(Br)c1,inactive,,inactive,inactive,
COc1ccc2c(c1)O[C@@H](c1ccc3c(c1)OCO3)[C@H](OC(=O)NCCOc1ccccc1)C2=O,inactive,,inactive,inactive,
C[C@H]1CC[C@H]2C(=O)N(Cc3ccccc3)C[C@@H](O)CN2[C@H]1c1cccc(Br)c1,inactive,,inactive,inactive,
